# From PMC5540273 (PLoS ONE, 2017)
# Tested on: T1, PCTK1
# T1 construct: gene CDK16
# Conditions: concentration: 1 μM, replicates: in singlicate; n = 1
# 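Further: KINOMEscan kinase panel screen.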
row,SMILES,%Inh
1,Cl.c1ccc(-c2ccc3c(Nc4ccc5[nH]ccc5c4)ccnc3c2)nc1 [GW440138],0%
2,O=C(Nc1ccccc1F)NC1CCN(c2ccnc(Nc3ccc(F)cc3)n2)CC1 [GSK1379800],0%
3,Cc1cccc(NC(=O)Nc2ccc(Oc3ncnc4ccn(C)c34)cc2)c1,0%
4,COc1cccc(C2=C(Nc3ccc(Cl)c(C(=O)O)c3)C(=O)NC2=O)c1 [SB-390769],0%
5,COc1cccc(-c2ccc3c(NC(=O)C4CC4)n[nH]c3n2)c1 [SB-710903],10%
6,CN1CCN(CCCNc2nccc(-c3c(-c4ccc(F)cc4)nn4cc(C(F)(F)F)ccc34)n2)CC1 [GW621581],0%
7,COCCOCCOc1cc2ncc3c4ccc(C#N)cc4[nH]c3c2cc1OC,0%
8,O=C(Nc1cccc(-c2nn3ncccc3c2-c2ccnc(Nc3ccccc3)n2)c1)c1c(F)cccc1F [GSK198271],10%
9,c1ccc(-c2n[nH]cc2Nc2ccnc3ccccc23)nc1 [GW694077],4%
10,COC(=O)Nc1nc2ccc(Oc3ccc(NC(=O)Nc4cc(C(F)(F)F)ccc4F)cc3)cc2n1C.Cl [GW692089],0%
11,Cn1cc(-c2ccc3c(c2)CCN3C(=O)Cc2cccc(Cl)c2)c2c(N)ncnc21 [GSK2606590],0%
12,CC(C)(C)c1ccc2nccc(Nc3cccc(O)c3)c2c1 [GW856795],0%
13,COc1cc(Nc2nccc(N3CCC(NC(=O)Nc4cccc(C(C)=O)c4)C3)n2)cc(OC)c1OC (stereo not shown) [GSK1379753],10%
14,O=C(Nc1n[nH]c2nc(-c3ccc(O)cc3)ccc12)C1CC1 [SB-710363],61%
15,c1ccc(-c2cnc3nccnn23)cc1 [AH20685],7%
16,CN(C)Cc1ccc(-c2ccc3c(Nc4ccc(Oc5ccccn5)cc4)ccnc3c2)o1 [GW567148],3%
17,NCCCC(NC(=O)c1cc(Br)c(-c2ccnc3[nH]ccc23)s1)c1ccccc1.O=C(O)C(F)(F)F.O=C(O)C(F)(F)F (stereo not shown) [GSK1287544],10%
18,CCS(=O)(=O)c1ccc(OC)c(Nc2nccc(-c3c(-c4cccc(NC(=O)c5c(F)cccc5F)c4)nn4ncccc34)n2)c1 [GSK326180],2%
19,CCn1c(-c2nonc2N)nc2c(C#CC(C)(C)O)ncc(OCCCCN)c21.O=C(O)C(F)(F)F.O=C(O)C(F)(F)F [GSK507274],8%

row,SMILES,%Inh
1,Cl.Cl.NCC(NC(=O)c1cc(-c2ccccc2)c(-c2ccnc3[nH]ccc23)s1)c1ccccc1 (stereo not shown) [GSK1321561],7%
2,Clc1ccc(-c2nn3ncccc3c2-c2ccnc(Nc3ccc4c(c3)OCCO4)n2)cc1 [GW829116],0%
3,Cc1ccc(C)c(NC(=O)NC2CCN(c3ccnc(Nc4ccc(F)cc4)n3)C2)c1 (stereo not shown) [GSK1379720],0%
4,CN1CCN(Cc2cccc(-c3ccc4c(Nc5ccc(Oc6ccccc6)cc5)ccnc4c3)c2)CC1 [GW578342],0%
5,O=C(O)C(F)(F)F.O=C(O)C(F)(F)F.O=c1[nH]ccc2nc(N[C@@H]3CCCNC3)nc(Nc3ccc(S(=O)(=O)N4CCOCC4)cc3)c12 [GSK2177277],99.9%
6,COc1cc(Nc2nccc(-c3c(-c4cccc(NC(=O)c5c(F)cccc5F)c4)nn4ncccc34)n2)cc(OC)c1OC [GSK327238],11%
7,O=C(NC1CCN(c2ccnc(Nc3ccc(F)cc3)n2)C1)c1cc2ccccc2s1 (stereo not shown) [GSK1379716],0%
8,Cl.c1ccc(-c2ccc3c(Nc4ccc5[nH]ncc5c4)ccnc3c2)nc1 [GW440137],2%
9,COc1cc(Nc2ncc3c(C)nc(-c4cc5ccccc5[nH]4)n3n2)cc(OC)c1OC [GW869516],0%
10,CCCCc1nn2ncccc2c1-c1ccnc(Nc2ccc(N3CCN(C)CC3)cc2)n1 [GW684941],26%
11,C[C@@H](Oc1cc(-n2cnc3cc(-c4ccnc(NCCS(C)(=O)=O)c4)ccc32)sc1C(N)=O)c1ccccc1Cl [GSK907232],7%
12,O=C(Nc1cccc(-c2nn3ccccc3c2-c2ccnc(Nc3cccc(F)c3)n2)c1)c1c(F)ccc(F)c1Cl [GSK357952],0%
13,CCc1ccc(-c2ccc3c(c2)-c2c(cnn2C)S(=O)(=O)N3C)cc1,0%
14,O=C(Nc1cccc(-c2nn3ccccc3c2-c2ccnc(Nc3cccc(C(F)(F)F)c3)n2)c1)c1c(F)cccc1F [GSK292658],2%
15,Cl.NC(=O)c1cccc(Nc2nccc(Nc3ccc(Oc4c(Cl)cccc4Cl)c(Cl)c3)n2)c1 [GW659009],0%
16,COc1ccc(CNC(=O)NC2CCN(c3ccnc(Nc4ccc(F)cc4)n3)CC2)cc1 [GSK1379788],0%
17,COc1ccc(Nc2nccc(NCCNC(=O)c3cc4ccccc4s3)n2)cc1 [GSK1379896],1%
18,O=c1[nH]cc(-c2ccc(N3CCOCC3)cc2)c2sc(-c3cn[nH]c3)cc12 [GSK2276055],4%
